The values below come from PubChem BioAssay (EPA / NIEHS).

Activity calls are given as the source filed them. Rule for the calls: active = hit-call score of the fitted dose curve at least 0.9, where 1 is the maximum; inactive = score below 0.9.

The target of assay [1] is CCAAT/enhancer-binding protein beta (Homo sapiens) (UniProt P17676). In words: ATG_C_EBP_CIS: Attagene CIS-FACTORIAL HepG2 Assay for human CCAAT/Enhancer Binding Protein (C/EBP) beta (AID 2282927). Conditions: HepG2 Attagene cis-factorial transcription factor reporter; actives raise or lower the signal. The method, boiled down:
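HepG2 transiently transfected with multiplexed reporter units under cis-regulatory promoters reporting endogenous C/EBPb activity. After 24 h exposure, reporter mRNA assayed by RT-PCR, fluorescent labelling, HpaI digestion and capillary electrophoresis; bidirectional fitting versus DMSO.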

Assay [2] is described as follows: ATG_DR4_LXR_CIS: Attagene CIS-FACTORIAL HepG2 Assay for human Liver X Receptor (LXR), DR4 submotif (AID 2282929). Conditions: HepG2 Attagene DR4 cis-reporter, mRNA transcription; actives raise or lower the signal. The method, boiled down: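 Total RNA from 24 h-treated, MRTU-transfected HepG2 cells underwent reverse transcription, PCR, fluorescent primer extension and restriction digestion before capillary electrophoresis. Both increases and decreases in reporter signal were fitted against DMSO.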

Assay [3] is described as follows: ATG_AP_2_CIS: Attagene CIS-FACTORIAL HepG2 Assay for human Activator Protein 2 (AP-2) (AID 2282932). Conditions: HepG2 AP-2 cis-reporter, Attagene transcription factor profiling; actives raise or lower the signal. The method, boiled down:
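Liver-derived HepG2 line, cis-reporter system measuring endogenous factors; 24 h dosing; reporter mRNA detected by fluorescent RT-PCR and capillary electrophoresis.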

In assay [4] the target is Transcription factor E2F1 (Homo sapiens) (UniProt Q01094). In words: ATG_E2F_CIS: Attagene CIS-FACTORIAL HepG2 Assay for human E2F Transcription Factor 1 (AID 2282935). Conditions: HepG2 Attagene cis-reporter, E2F reporter RNA transcripts; actives raise or lower the signal. The method, boiled down: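 Liver-derived HepG2 cells expressing transfected promoter-driven reporter units received test chemical for 24 hours. Signal gains or losses were fitted bidirectionally against DMSO.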

A short description of assay [5]: ATG_E_Box_CIS: Attagene CIS-FACTORIAL HepG2 Assay for human Enhancer Box (E-box) (AID 2282936). The note with it: HepG2 E-box cis-reporter transcription, actives raise or lower the signal. An outline of the steps: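 In this cell-based setup, HepG2 cells bearing transfected promoter-driven reporter units were exposed to chemicals for 24 h; reporter transcripts were amplified, 6-FAM-labelled, cut with HpaI and sized by capillary electrophoresis.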

Assay [6] is described as follows: ATG_M_19_CIS: Attagene CIS-FACTORIAL HepG2 Assay for M19 Transcription Factor (Internal Marker) (AID 2282939). The note with it: HepG2 Attagene CIS-FACTORIAL M19 internal marker reporter; actives raise or lower the signal. The method, boiled down:
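Chemical-treated HepG2 (24 h) with MRTU constructs; reporter transcripts detected by fluorescent RT-PCR fragment analysis on capillary electrophoresis. Internal background marker, DMSO as baseline.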

Assay [7] can be described thus: ATG_GLI_CIS: Attagene CIS-FACTORIAL HepG2 Assay for human Zinc Finger Protein GLI1 (AID 2282945). The note with it: HepG2, Attagene cis-factorial reporter mRNA, GLI element; actives raise or lower the signal. The method, boiled down:
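Transiently transfected HepG2 cells report endogenous transcription factor activity via cis-element-driven reporter units. After 24 h compound exposure, reporter mRNA was measured by RT-PCR with capillary electrophoresis; bidirectional fitting against DMSO baseline.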

A short description of assay [8]: ATG_ISRE_CIS: Attagene CIS-FACTORIAL HepG2 Assay for human Interferon Regulatory Factor 1 (IRF1) binding to an Interferon-Stimulated Response Element (ISRE) (AID 2282948). Conditions: HepG2 ISRE cis-reporter (Attagene), mRNA transcription readout; actives raise or lower the signal. The method, boiled down:
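Endogenous transcription factor activity read as reporter transcript abundance via RT-PCR and capillary electrophoresis. HepG2 cells transiently transfected, 24 h chemical exposure. Gain or loss fitted against DMSO baseline.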

Assay [9] can be described thus: ATG_M_32_CIS: Attagene CIS-FACTORIAL HepG2 Assay for M32 Transcription Factor (Internal Marker) (AID 2282949).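 Note: background control marker of the multiplexed CIS panel rather than a real target.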 Conditions: HepG2 Attagene cis-factorial M32 reporter, mRNA; actives raise or lower the signal. An outline of the steps: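 HepG2 transfectants (cis-regulated reporter transcription units) dosed 24 h. Reporter mRNA by RT-PCR plus CE, analysed as gain or loss relative to DMSO.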

Assay [10] in a line: ATG_PXRE_CIS: Attagene CIS-FACTORIAL HepG2 Assay for human Pregnane X Receptor Element (PXRE) (AID 2282957). Conditions: HepG2 Attagene CIS-FACTORIAL PXRE reporter, mRNA; actives raise or lower the signal. The method, boiled down: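 Bidirectional activity, baselined to DMSO, derived from reporter mRNA fluorescence (RT-PCR plus capillary electrophoresis) in HepG2 cells bearing cis-promoter reporter units, 24 h exposure.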

A short description of assay [11]: ATG_Sox_CIS: Attagene CIS-FACTORIAL HepG2 Assay for human SRY-box transcription factor (SOX) (AID 2282960). Conditions: HepG2 Attagene cis-factorial SOX reporter, mRNA; actives raise or lower the signal. An outline of the steps: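 HepG2, cis reporter units, 24 h exposure. Reporter mRNA: RT-PCR → FAM labelling → HpaI → CE fluorescence. Bidirectional fit vs DMSO.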

Assay [12] deals with Transcription factor Sp1 (Homo sapiens) (UniProt P08047). In words: ATG_Sp1_CIS: Attagene CIS-FACTORIAL HepG2 Assay for human Specificity Protein 1 (Sp1) (AID 2282961). Conditions: HepG2 Sp1 cis-reporter transcription, actives raise or lower the signal. An outline of the steps:
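Liver-derived HepG2 cells, cis-element reporter library, 24 h treatment; RNA isolated, cDNA amplified with reporter-specific primers, FAM-labeled fragments sized on capillary analyzer. DMSO baseline, bidirectional curve fit.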

Assay [13] concerns the target Signal transducer and activator of transcription 3 (Homo sapiens) (UniProt P40763). In words: ATG_STAT3_CIS: Attagene CIS-FACTORIAL HepG2 Assay for human Signal Transducer and Activator of Transcription 3 (STAT3) (AID 2282963). Conditions: HepG2, Attagene cis-factorial STAT3 reporter transcription; actives raise or lower the signal. An outline of the steps: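 Fluorescence intensity of 6-FAM-labelled reporter fragments, separated by capillary electrophoresis after RT-PCR, gave the signal. Cells were HepG2 transfected with cis-element reporter units and treated 24 h; fitting was bidirectional relative to DMSO.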

Assay [14] in a line: ATG_TA_CIS: Attagene CIS-FACTORIAL HepG2 Assay for human TA Basal Promoter (AID 2282964). The note with it: HepG2 Attagene CIS-factorial TA basal promoter reporter; actives raise or lower the signal. An outline of the steps:
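Background internal-marker endpoint from a 52-component HepG2 cis-reporter panel. Cells treated 24 h; reporter transcripts quantified via RT-PCR and CE fluorescence against DMSO baseline.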

A short description of assay [15]: ATG_TCF_b_cat_CIS: Attagene CIS-FACTORIAL HepG2 Assay for human T-Cell-Factor with beta-catenin (TCF/b-cat) (AID 2282965). Conditions: HepG2 TCF/beta-catenin cis-reporter transcription, actives raise or lower the signal. An outline of the steps: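 HepG2 cells transiently transfected with cis-promoter-driven multiplexed reporter units; reporter mRNA measured 24 h after dosing by RT-PCR, FAM labelling, HpaI digestion and capillary electrophoresis. Bidirectional fitting relative to DMSO baseline.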

Assay [16] can be described thus: ATG_TAL_CIS: Attagene CIS-FACTORIAL HepG2 Assay for human TAL Basal Promoter (AID 2282966).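 Note: background control endpoint measuring basal TAL promoter reporter mRNA not a specific factor.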 The note with it: HepG2 Attagene cis-factorial TAL promoter reporter; actives raise or lower the signal. The method, boiled down: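 Human hepatoma HepG2 cells, transfected with promoter-regulated reporter units, were treated 24 h. Reporter transcript levels, measured through RT-PCR and capillary electrophoresis, were fitted for gain or loss relative to DMSO.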

The target of assay [17] is X-box-binding protein 1 (Homo sapiens) (UniProt P17861). In words: ATG_Xbp1_CIS: Attagene CIS-FACTORIAL HepG2 Assay for human X-box Binding Protein 1 (XBP1) (AID 2282972). Conditions: HepG2 XBP1 cis-element reporter, Attagene multiplex; actives raise or lower the signal. The method, boiled down: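 Reporter transcripts were quantified by RT-PCR with fluorescent primer extension and capillary electrophoresis after 24 h chemical exposure. Cells: transiently transfected HepG2 carrying cis-regulated reporter constructs; data fitted bidirectionally relative to DMSO.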

In assay [18] the target is Transcriptional activator Myb (Homo sapiens) (UniProt P10242). In words: ATG_Myb_CIS: Attagene CIS-FACTORIAL HepG2 Assay for human Myeloblastosis (Myb) Proto-Oncogene Transcription Factor (AID 2282986). Conditions: HepG2 Attagene CIS-FACTORIAL Myb reporter transcription; actives raise or lower the signal. An outline of the steps:
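After 24 h of compound dosing, total RNA from transfected HepG2 cells is reverse-transcribed and the reporter sequences amplified, labeled and separated by capillary electrophoresis. Values come from bidirectional fitting against DMSO.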

For assay [19], the target named is Myc proto-oncogene protein (Homo sapiens) (UniProt P01106). In words: ATG_Myc_CIS: Attagene CIS-FACTORIAL HepG2 Assay for human Myelocytomatosis (Myc) Proto-Oncogene Transcription Factor (AID 2282990). Conditions: HepG2, Attagene cis-reporter transcription factor activity; actives raise or lower the signal. An outline of the steps: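 Transiently transfected HepG2 cells bearing cis-promoter reporter units for endogenous transcription factors; 24 h exposure. Reporter mRNA measured by RT-PCR, 6-FAM primer extension, HpaI cut and capillary electrophoresis; bidirectional fit relative to DMSO.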

Assay [20] is described as follows: ATG_Oct_MLP_CIS: Attagene CIS-FACTORIAL HepG2 Assay for human Octamer-Binding Transcription Factor (Oct) (AID 2282993). The note with it: HepG2 Attagene cis-factorial Oct reporter, mRNA; actives raise or lower the signal. An outline of the steps:
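Using HepG2 cells bearing transfected cis-reporter constructs, mRNA induction was read after 24 h by fluorescent RT-PCR and capillary electrophoresis, with DMSO defining baseline for gain- or loss-of-signal fits.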

Transcription factor E2F1 (Homo sapiens), sequence (Q01094 whole entry, looked up): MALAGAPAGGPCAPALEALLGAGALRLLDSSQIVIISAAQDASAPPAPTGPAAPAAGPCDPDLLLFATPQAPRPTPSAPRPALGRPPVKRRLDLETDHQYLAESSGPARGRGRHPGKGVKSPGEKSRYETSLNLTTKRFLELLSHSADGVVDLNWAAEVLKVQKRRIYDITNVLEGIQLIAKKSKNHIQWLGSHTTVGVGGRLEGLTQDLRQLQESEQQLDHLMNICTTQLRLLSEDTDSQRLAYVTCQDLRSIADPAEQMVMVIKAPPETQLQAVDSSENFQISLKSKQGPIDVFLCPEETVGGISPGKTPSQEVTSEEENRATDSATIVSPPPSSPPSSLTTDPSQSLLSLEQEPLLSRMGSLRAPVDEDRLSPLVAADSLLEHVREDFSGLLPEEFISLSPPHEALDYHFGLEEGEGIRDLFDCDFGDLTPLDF
Myc proto-oncogene protein (Homo sapiens), sequence (P01106 whole entry, looked up): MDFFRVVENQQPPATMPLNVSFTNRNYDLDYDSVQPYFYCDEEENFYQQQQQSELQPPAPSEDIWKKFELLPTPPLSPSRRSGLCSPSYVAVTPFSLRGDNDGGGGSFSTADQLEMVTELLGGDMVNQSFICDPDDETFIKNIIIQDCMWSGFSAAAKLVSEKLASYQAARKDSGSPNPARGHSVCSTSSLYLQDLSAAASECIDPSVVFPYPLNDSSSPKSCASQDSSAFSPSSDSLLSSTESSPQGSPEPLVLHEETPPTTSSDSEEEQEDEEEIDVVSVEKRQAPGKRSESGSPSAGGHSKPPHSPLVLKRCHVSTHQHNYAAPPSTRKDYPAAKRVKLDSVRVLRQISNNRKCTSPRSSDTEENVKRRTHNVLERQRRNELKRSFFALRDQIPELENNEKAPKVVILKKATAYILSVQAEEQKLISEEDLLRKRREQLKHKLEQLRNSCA
Transcriptional activator Myb (Homo sapiens), sequence (P10242 whole entry, looked up): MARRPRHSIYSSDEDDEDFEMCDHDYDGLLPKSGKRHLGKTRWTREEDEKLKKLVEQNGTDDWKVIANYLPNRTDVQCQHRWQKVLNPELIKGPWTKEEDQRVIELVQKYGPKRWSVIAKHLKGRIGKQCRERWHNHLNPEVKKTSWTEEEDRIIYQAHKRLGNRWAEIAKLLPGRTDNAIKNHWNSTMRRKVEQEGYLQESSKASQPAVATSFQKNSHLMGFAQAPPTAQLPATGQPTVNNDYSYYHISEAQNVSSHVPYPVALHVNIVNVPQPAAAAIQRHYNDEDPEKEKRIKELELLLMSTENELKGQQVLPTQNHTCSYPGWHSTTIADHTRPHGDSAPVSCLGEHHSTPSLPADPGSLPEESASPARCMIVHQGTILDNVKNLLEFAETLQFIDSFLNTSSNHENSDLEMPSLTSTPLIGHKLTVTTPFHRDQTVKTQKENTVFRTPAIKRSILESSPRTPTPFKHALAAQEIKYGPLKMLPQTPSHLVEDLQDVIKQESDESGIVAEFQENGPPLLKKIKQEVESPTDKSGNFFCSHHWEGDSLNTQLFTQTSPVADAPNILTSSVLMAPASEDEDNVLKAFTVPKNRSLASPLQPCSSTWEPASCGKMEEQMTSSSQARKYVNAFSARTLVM
CCAAT/enhancer-binding protein beta (Homo sapiens), sequence (P17676 whole entry, looked up): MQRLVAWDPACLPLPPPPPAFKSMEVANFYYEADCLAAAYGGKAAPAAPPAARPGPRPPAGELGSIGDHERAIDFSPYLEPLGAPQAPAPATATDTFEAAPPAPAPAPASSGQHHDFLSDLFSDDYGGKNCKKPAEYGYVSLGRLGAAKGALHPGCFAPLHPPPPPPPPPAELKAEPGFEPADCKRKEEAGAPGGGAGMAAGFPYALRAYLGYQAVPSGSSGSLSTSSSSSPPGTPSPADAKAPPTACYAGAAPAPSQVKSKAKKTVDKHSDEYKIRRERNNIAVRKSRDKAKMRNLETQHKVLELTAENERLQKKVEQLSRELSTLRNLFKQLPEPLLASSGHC
Signal transducer and activator of transcription 3 (Homo sapiens), sequence (P40763 whole entry, looked up, the tested form may be a part): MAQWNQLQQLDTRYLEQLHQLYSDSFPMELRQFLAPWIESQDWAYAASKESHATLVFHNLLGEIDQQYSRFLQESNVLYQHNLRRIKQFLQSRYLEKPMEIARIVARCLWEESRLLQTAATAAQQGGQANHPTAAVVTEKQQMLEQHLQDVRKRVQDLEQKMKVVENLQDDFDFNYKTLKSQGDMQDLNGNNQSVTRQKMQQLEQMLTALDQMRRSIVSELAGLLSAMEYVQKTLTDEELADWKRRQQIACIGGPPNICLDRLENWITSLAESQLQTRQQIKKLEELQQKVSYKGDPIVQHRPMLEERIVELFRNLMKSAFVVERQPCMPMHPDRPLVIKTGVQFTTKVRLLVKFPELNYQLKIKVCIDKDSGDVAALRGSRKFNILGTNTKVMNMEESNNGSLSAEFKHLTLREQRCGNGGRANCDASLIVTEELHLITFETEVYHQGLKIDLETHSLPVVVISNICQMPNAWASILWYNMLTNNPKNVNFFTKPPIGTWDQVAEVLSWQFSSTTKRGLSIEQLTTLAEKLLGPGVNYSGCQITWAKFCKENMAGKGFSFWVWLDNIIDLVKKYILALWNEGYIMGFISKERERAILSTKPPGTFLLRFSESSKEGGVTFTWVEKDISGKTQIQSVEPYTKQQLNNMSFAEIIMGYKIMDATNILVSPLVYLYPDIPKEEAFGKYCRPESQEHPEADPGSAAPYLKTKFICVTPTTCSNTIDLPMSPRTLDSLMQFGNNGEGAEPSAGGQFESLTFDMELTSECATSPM
X-box-binding protein 1 (Homo sapiens), sequence (P17861 whole entry, looked up): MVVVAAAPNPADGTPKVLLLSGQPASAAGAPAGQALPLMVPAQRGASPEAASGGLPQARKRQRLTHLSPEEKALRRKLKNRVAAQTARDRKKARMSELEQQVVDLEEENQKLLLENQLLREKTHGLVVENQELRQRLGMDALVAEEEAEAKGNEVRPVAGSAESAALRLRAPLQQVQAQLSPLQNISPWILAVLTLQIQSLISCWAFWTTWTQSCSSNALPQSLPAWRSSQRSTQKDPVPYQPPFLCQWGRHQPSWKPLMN
Transcription factor Sp1 (Homo sapiens), sequence (P08047 whole entry, looked up, the tested form may be a part): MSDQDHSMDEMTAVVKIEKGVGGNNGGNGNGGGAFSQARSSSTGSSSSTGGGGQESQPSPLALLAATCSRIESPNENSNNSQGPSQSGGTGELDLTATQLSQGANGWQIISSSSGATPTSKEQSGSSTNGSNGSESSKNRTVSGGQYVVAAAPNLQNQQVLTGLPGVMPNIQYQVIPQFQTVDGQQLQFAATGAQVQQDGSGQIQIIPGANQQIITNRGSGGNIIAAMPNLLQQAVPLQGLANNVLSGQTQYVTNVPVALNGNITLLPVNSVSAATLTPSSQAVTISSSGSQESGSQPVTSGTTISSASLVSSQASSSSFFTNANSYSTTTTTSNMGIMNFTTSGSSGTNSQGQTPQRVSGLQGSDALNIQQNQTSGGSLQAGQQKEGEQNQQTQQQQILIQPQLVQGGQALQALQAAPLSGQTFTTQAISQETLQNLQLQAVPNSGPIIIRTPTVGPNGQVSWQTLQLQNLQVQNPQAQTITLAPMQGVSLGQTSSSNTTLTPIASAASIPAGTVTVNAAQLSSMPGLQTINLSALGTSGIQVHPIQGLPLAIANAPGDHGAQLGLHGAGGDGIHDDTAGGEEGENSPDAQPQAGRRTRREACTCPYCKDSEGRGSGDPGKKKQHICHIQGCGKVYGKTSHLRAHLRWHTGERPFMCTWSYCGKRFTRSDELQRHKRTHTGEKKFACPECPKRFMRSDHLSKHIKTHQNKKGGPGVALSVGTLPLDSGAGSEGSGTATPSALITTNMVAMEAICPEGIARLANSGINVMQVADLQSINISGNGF

`CCC1CCC(=O)O1` (stereo not given): the outcome in assay [1], in assay [2], in assay [3], in assay [4], in assay [5] and in assay [6] was inactive. Besides, the call in assay [7], in assay [8], in assay [9], in assay [11], in assay [12] and in assay [13] was inactive. Further, the outcome in [14], in [15], in [16], in assay [17], in assay [18] and in assay [19] was inactive. In [20], the compound was called inactive. Moreover, the concentration at half-maximal activity (AC50) in assay [10] was 27.3 µM (active).
`CC(C)[C@@H](C(=O)O[C@@H](C#N)c1cccc(Oc2ccccc2)c1)c1ccc(Cl)cc1`: the result in [1], in [3], in [4], in assay [5], in [6] and in assay [7] was inactive. The compound was called inactive in assay [8], in [9], in assay [11], in assay [12], in assay [13] and in assay [14]. In addition, the result in assay [15], in assay [16], in [17], in [18], in assay [19] and in [20] was inactive. The values for the AC50 in [2] and in assay [10] were 9.57 µM (active) and 0.678 µM (active), respectively.
For the compound `CCC(C)c1cc([N+](=O)[O-])cc([N+](=O)[O-])c1OC(=O)C=C(C)C` (stereo not given), the concentration at half-maximal activity (AC50) in assay [1] was 100 µM (active); in [4] it was 151 µM (active); in [5], 17.7 µM (active); in [7], 24.8 µM (active); in [8], 141 µM (active); in assay [10], 0.787 µM (active). In addition, the AC50 in [11] is 53.7 µM (active); in [12], 26.2 µM (active); in [13] it was 80.1 µM (active); in assay [14], 100 µM (active); in assay [15] it was 31.8 µM (active); in assay [17] it was 27.2 µM (active). The concentration at half-maximal activity (AC50) in assay [20] was 25.8 µM (active). In addition, the result in assay [2], in assay [3], in assay [6], in [9], in assay [16] and in [18] was inactive. In assay [19], the call was inactive.
